Pf growth 96h = P. falciparum growth inhibition at 96 hours; P. falciparum luciferase reporter growth, 96 h; 320,000 compounds, 6.9% hits; Potency, µM (series often up to 28.7 µM), hits mostly inhibitors; AID 504834
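Infected RBCs, 2% Hct / 0.05% parasitemia final; luciferase-reporter P. falciparum; cpd 96 h, 37 C, 5% CO2; luciferase detection reagent; luminescence.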
AMA1-RON2 inh = disrupts binding of P. falciparum AMA1 to RON2 | Potency, µM (highest dose often 58.2 µM), hits mostly inhibitors | 360,000 compounds, 0.2% hits | AlphaScreen AMA1-biotinylated RON2 peptide binding; also: nearly all actives have a fitted effect of over 45% in size
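AMA1 (3D7) with his tag at 25 nM final met compounds first, then biotinylated RON2 peptide at 25 nM; detection used donor plus acceptor beads, 10 µg/mL apiece, read by AlphaScreen after 30 min at room temperature.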
HCV inh = blocks hepatitis C virus. Huh7.5.1 HCVcc-Cre infection, luciferase reporter, 44 h. Potency, µM (highest dose often 41.8 µM), hits mostly inhibitors. 340,000 compounds, 3.4% hits. AID 651820
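A cell-based infection assay in which seeded cells (1,000 per well) receive test compound after 4 h, are inoculated with HCVcc-Cre at approximately 0.5 moi, and are incubated 44 h before luminescence detection.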
Shiga inhibitor = inhibitors of Shiga toxin in Vero cells | AID 2315 | 290,000 compounds, 9.2% hits | inhibition, % at 38.7 µM | Vero cells, Shiga toxin protein synthesis inhibition reporter; in the data active = inhibition mostly above about 28%, no sharp cut-off; inactive = mostly below about 43%
Pf growth 48h = inhibits P. falciparum growth in the first generation, 48 h; P. falciparum luciferase growth in erythrocytes, 48 h; AID 504832; Potency, µM (doses to about 28.7 µM), hits mostly inhibitors; 310,000 compounds, 5.9% hits
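In quantitative HTS format, infected erythrocytes bearing luciferase-reporter parasites were treated for a single generation at 37 C. Luminescence after adding detection reagent served as the growth measure.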
Cycloheximide cs = affects cycloheximide protein synthesis inhibition readout, counter-screen; cell reporter, cycloheximide protein synthesis inhibition counterscreen; max response, %; 300,000 compounds, 12% hits; in the data active = max response mostly above about 13%, no sharp cut-off; inactive = mostly below about 14%; also: read at 38.3 µM for the half of the compounds with a filed dose
Of the large screens only hits and unclear results are named; the others gave an inactive call. Only some compounds are listed: those with a hit (about 21% of all), similar ones and a draw of the others. Unless noted, calls follow the shape of the dose curve; as a rule, active = well fitted curve in the direction sought with a large enough effect; inconclusive = small, poorly fitted or top-dose-only effect, or another doubt; inactive = no such curve, though single readings can be large; an effect the other way counts as inactive or inconclusive.

c1ccc(-n2nnnc2-c2cnc(-c3ccncc3)nc2-c2cccs2)cc1	Pf growth 96h inconclusive, Pf growth 48h 10µM
COc1ccc(C(=O)NCc2ccc3c(c2)OCO3)cc1	none
CC(=O)Oc1oc(-c2ccccc2)nc1/C=N/c1ccccn1	Pf growth 96h inconclusive, Shiga inhibitor 87, Cycloheximide cs 47
COc1cccc(CC(=O)N2CCCC(CO)(Cc3ccc(F)cc3F)C2)c1 (centres undefined)	Pf growth 96h 8.3µM
Cc1ccc(S(=O)(=O)N(C(=O)c2ccco2)c2cc3sc(=O)oc3c3ccccc23)cc1	Pf growth 96h 11.7µM, Pf growth 48h 10.4µM
N#C/C(=C\c1ccc(OCCN2CCOCC2)cc1)C(=O)Nc1ccc(S(N)(=O)=O)cc1	Pf growth 96h 6.6µM
COc1cc(/C=c2\sc3n(c2=O)C(c2ccccc2)C(c2ccccc2)=NN=3)ccc1O (centres undefined)	Pf growth 96h 4.1µM, Pf growth 48h 4.7µM
CCOC1=C2[C@@H](CN(S(=O)(=O)c3ccc(C)cc3)[C@H]2c2cccc3ccccc23)[C@H]2C(=O)N(C3CCCCC3)C(=O)[C@H]2C1	none (no result: Pf growth 96h, HCV inh, Shiga inhibitor, Pf growth 48h, Cycloheximide cs)
O=C1c2ccccc2C(=O)N1CCCCON1C(=O)c2ccccc2C1=O	none
O=C(NCC1CCCO1)Nc1cccc(Cl)c1 (centres undefined)	Shiga inhibitor 26.8, Cycloheximide cs 17.0 (no result: Pf growth 96h)
Cc1ccc(-c2nc(C#N)c(NCc3cccc4c3OCO4)o2)cc1	Shiga inhibitor 59, Cycloheximide cs 26 (no result: Pf growth 96h)
CCc1ccc(NC(=O)CS(=O)CC(=O)NCC2OCCc3ccccc32)cc1 (centres undefined)	HCV inh inconclusive
S=c1[nH]nc(-c2ccncc2)n1/N=C/c1cn(-c2ccccc2)nc1-c1ccc(Cl)cc1	Pf growth 96h inconclusive, Pf growth 48h inconclusive
O=C(NCCOC(=O)c1ccccc1)c1ccccc1	Pf growth 96h inconclusive (no result: Shiga inhibitor, Cycloheximide cs)
O=C1NC[C@H](CCCCN2C[C@H](Cc3ccccc3)N(CCC3CCCCC3)C(=O)C2=O)N(Cc2ccccc2)C1=O	none (no result: Pf growth 96h, HCV inh, Shiga inhibitor, Pf growth 48h, Cycloheximide cs)
COc1ccccc1C(=O)Nc1ccc2c(c1)nc1n2CCN(C2CCCCC2)C1	Pf growth 96h inconclusive, HCV inh inconclusive, Pf growth 48h inconclusive
CCCn1c(SCC(=O)N2CCCC2)nc2c1c(=O)n(C)c(=O)n2C	Pf growth 96h 1.17µM
N/C(=N\OC(=O)CCc1ccccc1)c1cccc(Br)c1	none
N#C/C(C(=O)c1ccccc1)=C1/SC=C(N)N1c1ccccc1	Shiga inhibitor 122, Pf growth 48h inconclusive, Cycloheximide cs 39 (no result: Pf growth 96h, AMA1-RON2 inh, HCV inh)
O=C(N/N=C/c1ccsc1)c1ccccn1	Shiga inhibitor 70.1, Cycloheximide cs 27.6
COc1ccc2nc(N3C(=O)CNC3=S)sc2c1	Pf growth 96h inconclusive, Cycloheximide cs 51
CCOc1ccc(-c2cc(C(=O)Nc3cc(OC)c(OC)c(OC)c3)[nH]n2)c(C)c1	none (no result: Pf growth 96h, HCV inh, Shiga inhibitor, Pf growth 48h, Cycloheximide cs)
CCC(C(=O)NC1CCCC1)N(C(=O)Cn1nnc(-c2ccc(C)cc2)n1)C1CCCC1 (centres undefined)	none (no result: Pf growth 96h, Shiga inhibitor, Pf growth 48h, Cycloheximide cs)
CCC1S/C(=N/N=C/c2cccs2)NC1=O (centres undefined)	Pf growth 96h inconclusive
O=C(CSc1n[nH]c(-c2ccncc2)n1)Nc1ccc(F)cc1	none
CC1(C)OC(=O)C(=NNc2ccc(Cl)cc2)C(=O)O1	Shiga inhibitor 63.0, Cycloheximide cs 59.8 (no result: Pf growth 48h)
O=C(CN(C(=O)c1cccc([N+](=O)[O-])c1)C1CCCCC1)Nc1ccc(Cl)c([N+](=O)[O-])c1	Pf growth 96h inconclusive, HCV inh inconclusive, Pf growth 48h 1.85µM
O=C(O)CCCNC(=O)CCCn1nnc2ccccc2c1=O	none
Fc1ccccc1/C=N/n1cc(-c2ccccc2)[nH]c1=S	Pf growth 96h inconclusive, Shiga inhibitor 64, Pf growth 48h inconclusive, Cycloheximide cs 18
CCn1cc(C(=O)N[C@@H](CCSC)C(=O)NC(C)(C)CO)c(=O)c2cc3c(cc21)OCO3	Pf growth 96h 1.47µM, Pf growth 48h 1.85µM
CC(=O)c1ccc(N2CCN(S(=O)(=O)c3cc4[nH]c(=O)c(=O)[nH]c4cc3C)CC2)cc1	Shiga inhibitor 23.9, Pf growth 48h 2.33µM, Cycloheximide cs 18.7
COc1cc(NC(=O)c2ccccc2)c(OC)cc1NC(=O)CN1C(=O)N(C)C2(CCCCC2)C1=O	Pf growth 96h inconclusive, Pf growth 48h inconclusive (no result: Shiga inhibitor, Cycloheximide cs)
O=C(CNC(=O)c1ccccc1)Oc1cccc(Cl)c1	none (no result: Pf growth 96h, Shiga inhibitor, Pf growth 48h, Cycloheximide cs)
O=S(=O)(Nc1ccc(-c2nc3cccnc3s2)cc1)c1ccc(Cl)s1	Shiga inhibitor 16, Cycloheximide cs 33
C/C(N)=C(/C#N)C(=O)COC(=O)c1cc2c(s1)CCC(C)C2 (centres undefined)	Shiga inhibitor 93, Cycloheximide cs 68

Compound activity from PubChem BioAssay.
